Assay results taken from PubChem BioAssay AID799 (SRMLSC, 2007).
The whole screen tested about 140,000 compounds, of which about 840 (0.6%) were called active.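 Rule for the calls: active = viability gain under doxorubicin at or above a set limit, the compound median plus 3 SD (cut at about 4.7% in these data); inactive = the rest.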 What follows is part of a selection rich in actives, with near analogues and random picks from the rest.

Assay: H69AR viability gain despite doxorubicin, primary screen, MRP-1 activator project, H69AR cells, CellTiter-Glo (AID 799);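 note: MRP-1 overexpressing cells given doxorubicin 25 µM after compound pretreatment; 18-22 h compound pretreatment then 72 h with doxorubicin before readout; 0% = doxorubicin-only wells and 100% = vehicle-treated cells without doxorubicin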
Details: viability rescue, at 10 µM, active compounds read high

Row | SMILES | viability increase
1 | CSCC[C@H](NC(=O)OC(C)(C)C)C(=O)N/N=C/c1cc2ccc(C)cc2nc1Cl | -3.12% (inactive)
2 | C/C(=N\NC(=S)NCc1ccccc1)c1ccc(Cl)cc1 | -2.64% (inactive)
3 | COc1cc(Cl)c(C)cc1NC(=O)COC(=O)c1cc(SC)ccc1Cl | -0.15% (inactive)
4 | CCn1nc(C)c(NC(=O)/C=C/c2ccc(OC)c(COc3ccc(Br)cc3)c2)c1C | 3.69% (inactive)
5 | CCc1nnc(NC(=O)C2CCCN2S(=O)(=O)c2ccccc2)s1 (configuration not stated) | 12.4% (active)
6 | CC(C)CNC(=O)COC(=O)/C=C/c1ccco1 | 1.16% (inactive)
7 | COc1ccc(-c2csc(NC(=O)CCCc3cccs3)n2)cc1 | 3.87% (inactive)
8 | CC(C)(C)C1CCC(OC(=O)CCC(=O)Nc2ccccc2)CC1 (configuration not stated) | 3.57% (inactive)
9 | Cc1ccccc1NC(=O)c1ccccc1NS(=O)(=O)c1cccc2cccnc12 | -3.17% (inactive)
10 | COc1ccc(C2CC(c3cccs3)=NN2C(=O)COC(=O)c2cc3ccccc3cc2O)cc1OC (configuration not stated) | -0.45% (inactive)
11 | Cc1ccc(C(c2sc3nc(C)nn3c2O)N2CCN(c3ccc(F)cc3)CC2)cc1 (configuration not stated) | -2.22% (inactive)
12 | CC(C)COP(=O)(c1ccc(N(C)C)cc1)C(Nc1ccccc1)c1cccnc1 (configuration not stated) | -3.48% (inactive)
13 | COc1ccc(-c2nn(-c3ccccc3)cc2C(=O)Nc2nccs2)cc1OC | -4.27% (inactive)
14 | COc1cc2c(cc1NC(=O)COC(=O)/C=C/c1ccccc1)oc1ccccc12 | -4.74% (inactive)
15 | COc1ccc(N2CCN(Cc3cc(=O)oc4ccc5ccccc5c34)CC2)cc1 | -1.38% (inactive)
16 | N=C(N)SCc1cccc2ccccc12 | 8.11% (active)
17 | CCCCCC(=O)Nc1ccc(S(=O)(=O)Nc2ccc(Cl)nn2)cc1 | 6.79% (active)
18 | Cc1ccc(NC(=O)c2cccs2)cc1S(=O)(=O)N(C)C | -1.25% (inactive)
19 | COc1nc(N(C)C)nc(N2CC(=O)N(CCNS(=O)(=O)c3ccc(C)cc3)C2=N)n1 | -2.66% (inactive)
20 | C/C(=N/NC(=S)Nc1ccccc1)c1ccc2c(c1)OCO2 | 7.99% (active)
21 | Cc1ccc(C)c(NS(=O)(=O)c2ccc(OCC(=O)NCc3cccnc3)cc2)c1 | -4.52% (inactive)

Row | SMILES | viability increase
22 | OC(COc1ccc2c(c1)CCC2)CN1CCN(c2cccc(Cl)c2)CC1 (configuration not stated) | -3.05% (inactive)
23 | COc1ccc(OC)c(-c2c(=O)n(OCc3ccccc3Br)c3ccccc3[n+]2[O-])c1 | -1.16% (inactive)
24 | CCOc1ccc(Br)cc1CSC(=N)N | 0.81% (inactive)
25 | O=C(c1ccco1)N1CCN=C1SCc1cccc(Cl)c1 | 1.42% (inactive)
26 | CC(C)CN(C(=O)CN1CCN(S(=O)(=O)c2ccccc2)CC1)c1c(N)n(CC(C)C)c(=O)[nH]c1=O | 0.86% (inactive)
27 | NC(=O)COc1ccc2c3c(c(=O)oc2c1)CCCCC3 | -0.34% (inactive)
28 | Cc1cccc(-n2ncc3c(N4CCc5ccccc54)ncnc32)c1 | -0.96% (inactive)
29 | COc1ccc(C(=O)Nc2ccccc2C(=O)N/N=C/c2ccccc2OC)cc1 | -3.65% (inactive)
30 | Cc1cccc(C)c1-n1c(C)cc(/C=C2\C(=O)NN(c3ccccc3)C2=O)c1C | 7.89% (active)
31 | COc1ccc(NC(=O)CC2COc3ccccc3O2)c(OC)c1 (configuration not stated) | 4.96% (active)
32 | Cc1[nH]c2ccccc2c1/C=N\NC(=O)Cn1nnc(-c2ccccc2)n1 | 3.22% (inactive)
33 | CC(NC(=O)COC(=O)C1CCN(S(=O)(=O)c2ccccc2C(F)(F)F)CC1)c1ccccc1 (configuration not stated) | -1.86% (inactive)
34 | O=C(CSc1nc2ccccc2[nH]1)N/N=C/C=C\c1ccccc1[N+](=O)[O-] | -1.58% (inactive)
35 | Cc1cccnc1NC(=O)CSc1nnc(COc2ccc(C(C)C)cc2)n1C | 0.08% (inactive)
36 | CN(C)S(=O)(=O)c1ccc(N2CCCC2=O)c([N+](=O)[O-])c1 | -1.68% (inactive)
37 | Cc1ccc(N2C(=O)C(Cc3ccccc3)NC2=S)cc1 (configuration not stated) | -0.7% (inactive)
38 | Cc1ccc2nc(SCc3cn4c(C)cc(C)nc4n3)[nH]c2c1 | 0% (inactive)
39 | O=C(NCc1cccs1)C(=O)NCC1OCCCN1S(=O)(=O)c1ccc(F)cc1 (configuration not stated) | -1.49% (inactive)
40 | Cc1ccc(CC2S/C(=C(/C#N)C(=O)N3CCOCC3)N(c3ccccc3)C2=O)cc1 (configuration not stated) | 7.14% (active)
41 | N#CC1(NC(=O)COc2ccc3oc4ccccc4c3c2)CCCCC1 | 0% (inactive)
42 | CCOc1ccc(Oc2nc(C)cc(OC)n2)nn1 | 0.08% (inactive)

Row | SMILES | viability increase
43 | CNC(=O)NC(=O)C(OC(=O)c1cccc(S(=O)(=O)N2CCCCC2)c1)c1ccccc1 (configuration not stated) | -2.3% (inactive)
44 | CC1CCc2sc(C(=O)N/N=C/C3CCCCC3)cc2C1 (configuration not stated) | -1.48% (inactive)
45 | CCN(CC)CCNCc1ccc(OCc2ccc(Cl)nc2)c(OC)c1 | 1.21% (inactive)
46 | COc1cccc(/C=N/NC(=O)c2[nH]nc3c2CCc2ccccc2-3)c1O | -0.29% (inactive)
47 | O=C(NCCNc1ccc([N+](=O)[O-])cc1)c1cccc2c(Br)cccc12 | 1.47% (inactive)
48 | C/C(=N/NC(=O)CSc1ccccn1)c1ccc([N+](=O)[O-])cc1 | 5.38% (active)
49 | CCC(=O)N1CCN=C1SCc1ccc(F)cc1 | 5.28% (active)
50 | Cn1nnc(NC(=O)CSc2ncn[nH]2)n1 | -0.73% (inactive)
51 | FC(F)(F)c1cc(-c2ccco2)nc(NCc2ccc(Cl)cc2)n1 | -0.53% (inactive)
52 | COc1nc(NCc2ccc(Cl)cc2)nc(OC)n1 | 5.12% (active)
53 | CCCC(=O)Nc1cccc(NC(=S)NC(=O)C(C)Oc2ccc(Cl)cc2Cl)c1 (configuration not stated) | -2.06% (inactive)
54 | O=C1CSC2=NCN(c3ccccc3)CN12 | 8.4% (active)
55 | COc1ccc2c(c1)C(SCC(=O)NCc1ccccc1)CC(C)(C)O2 (configuration not stated) | -1.61% (inactive)
56 | COC(=O)c1ccc(C(=O)Nc2cc(Cl)ccc2Cl)cc1NC(=O)c1ccccc1C | -3.01% (inactive)
57 | Cc1noc(C)c1C(=O)OCC(=O)/C=C1\N(C)c2ccccc2C1(C)C | -1.22% (inactive)
58 | CCCN(CC1COc2ccccc2O1)C(=S)Nc1ccc(C)cc1 (configuration not stated) | -0.89% (inactive)
59 | C=CCNc1nc(C)nc(OC)n1 | 0.38% (inactive)
60 | Cc1ccc(N2C(=O)C3C(c4ccccc4)(C2=O)C3(c2ccccc2)c2ccccc2)cc1 (configuration not stated) | 5.37% (active)
61 | O=C(CSCc1ccc(Cl)cc1)N1CCCCC1 | 0.74% (inactive)
62 | C/C(=N\NS(=O)(=O)c1ccc(Cl)cc1)c1ccc(NC(=O)c2ccco2)cc1 | -2.49% (inactive)
